Screening data as filed in PubChem BioAssay.
Shown are actives, neighbours in structure and some others; about 6.7% of the full set was active somewhere.
T cruzi growth-1: inhibitors of T. cruzi proliferation; T. cruzi beta-gal in NIH3T3, GalScreen luminescence, 90 h; inhibition, % at 8.34 µM; AID 624255; actives 5.9% (n = 77,000);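 active = mean inhibition above about 93%, with at least 55% of replicates each passing it, limit read from the data, passing the limit was not always enough; inconclusive = only one of those two conditions holds; inactive = neither condition holds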
Pf Dd2 inh: blocks growth of Plasmodium falciparum Dd2 parasites; P. falciparum Dd2 growth, SYBR Green, 72 h; stronger effect = lower value; activity change, % at 10 µM; actives 2.3% (n = 94,000); AID 1159554; in the data active = activity change below about -80%; inconclusive = no clear call, values can overlap the other calls
C diff HTS: inhibitors of Clostridium difficile growth; actives 0.25% (n = 86,000); Clostridium difficile clinical isolate growth, OD600, 24 h; stronger effect = lower value; growth activity, negative = inhibition, % at 16 µg/mL (by protocol);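 active = mean growth activity at or below -80% and every replicate also at or below -80%; inconclusive = mean at or below -80% but some replicate above -80%; inactive = mean growth activity above -80%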;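 note: 0% = DMSO wells and -100% = levofloxacin 16 µg/mL wells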
T cruzi growth-2: inhibitors of T. cruzi proliferation | inhibition, % at 8.35 µM | shares compounds with T cruzi growth-1 | AID 651739 | actives 72% (n = 5,600) | T. cruzi beta-gal in NIH3T3, GalScreen luminescence, 90 h;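 active = mean replicate inhibition above about 95% and at least 55% of replicates individually reaching it, limit read from the data; inconclusive = only one of the two criteria is met; inactive = neither criterion is met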
T cruzi growth-3: blocks T. cruzi growth in NIH3T3 host cells | AID 651740 | shares compounds with T cruzi growth-1 | T. cruzi beta-gal in NIH3T3, GalScreen luminescence, 90 h | actives 21% (n = 5,600) | inhibition, % at 2.09 µM;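 active = mean inhibition above about 95%, with at least 55% of replicates also reaching it, limit read from the data; inconclusive = meets just one of the two conditions; inactive = meets neither condition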;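 note: plate controls were neutral control median for no effect and positive control median for full effect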
NIH3T3 tox: kills mouse NIH/3T3 fibroblasts; shares compounds with T cruzi growth-1; NIH/3T3 viability, CellTiter-Glo ATP luminescence, 90 h; cytotoxicity (signal decrease), % at 8.35 µM; actives 14% (n = 5,600);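 active = mean signal decrease across replicates above about 35% based on untreated-well scatter, with enough replicates individually passing, limit read from the data; inconclusive = no rule stated though some were filed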;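 note: 0% = median of neutral control wells and 100% = median of positive control wells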
3T3 cytotox 2: cytotoxicity in mouse NIH/3T3 fibroblasts; shares compounds with T cruzi growth-1; NIH/3T3 viability, CellTiter-Glo ATP luminescence, 90 h; inhibition, % at 24.9 µM; actives 56% (n = 5,600); AID 651744;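 active = mean loss of cell viability signal at or above a set limit, and enough replicates individually reaching it; inconclusive = meets only the mean limit or only the replicate share; inactive = meets neither condition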;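 note: 0% = median of neutral control wells and 100% = median of positive control wells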
* = called active by the depositor; ? = inconclusive; nt = no result shown.

SMILES | T cruzi growth-1 | Pf Dd2 inh | C diff HTS | others
CCCN(C)C[C@@H]1OCCCC[C@H](C)Oc2ccc(NC(=O)Nc3ccc(C(F)(F)F)cc3)cc2C(=O)N([C@H](C)CO)C[C@@H]1C | 61 | -77 | -28
O=C(Nc1cccc(F)c1)N1C[C@H]2[C@@H](c3ccccc31)[C@@H](CO)N2C(=O)c1ccccn1 | -3 | 1 | 1
CO[C@H]1CN(C)C(=O)c2ccc(NS(=O)(=O)c3ccccc3)cc2OC[C@@H](C)N(Cc2nccs2)C[C@H]1C | 5 | -23 | -5
COc1cccc(NC(=O)N2C[C@H](O)COC[C@H]3O[C@H](CC(=O)NCCCN4CCOCC4)CC[C@@H]32)c1 | nt | 21 | 0
C[C@@H]1CN([C@H](C)CO)C(=O)c2cc(NS(=O)(=O)c3ccc(Cl)cc3)ccc2O[C@@H]1CN(C)S(=O)(=O)c1cn(C)cn1 | 85 | 17 | -6
C[C@H](CO)N1C[C@H](C)[C@@H](CN(C)Cc2ccc3c(c2)OCO3)OCCCC[C@H](C)Oc2ccc(NC(=O)Nc3ccc4c(c3)OCO4)cc2C1=O | 91 | -24 | nt
CC(C)CC#Cc1ccc([C@H]2[C@@H](CO)N3CCCCN(S(=O)(=O)c4ccc(F)cc4)C[C@H]23)cc1 | 63 | -68 | -4
C[C@H](CO)N1C[C@H](C)[C@H](CN(C)C(=O)Nc2ccccc2)Oc2ncc(C#CC3CC3)cc2C1=O | 58 | -6 | nt
Cc1ccc(S(=O)(=O)Nc2ccc3c(c2)C(=O)N([C@H](C)CO)C[C@H](C)[C@H](CN(C)C(=O)Nc2cccc4ccccc24)OCCCC[C@@H](C)O3)cc1 | 62 | -60 | -4
COc1cccc(-c2ccc3c(c2)[C@@H]2[C@@H](CCN2S(=O)(=O)c2ccccc2C)[C@@H](CO)N3)c1 | 62 | -49 | 7
CC(C)NC(=O)N(C)C[C@@H]1Oc2ccc(NS(=O)(=O)c3ccc(F)cc3)cc2CC(=O)N([C@@H](C)CO)C[C@H]1C | 101 | 20 | -4
C[C@@H]1CN([C@@H](C)CO)C(=O)c2cc(NC(=O)C3CCCCC3)ccc2O[C@@H](C)CCCCO[C@H]1CN(C)C(=O)Nc1ccccc1 | 39 | -7 | -2
OC[C@H]1[C@@H](c2ccc(Br)cc2)[C@H]2CN(Cc3ccccn3)CCCCN21 | 25 | 19 | 4
C[C@H](CO)N1C[C@H](C)[C@H](CN(C)Cc2cccc(F)c2)Oc2cc(-c3ccccc3)ccc2S1(=O)=O | 120* | -40 | 13 | T cruzi growth-2=108*;T cruzi growth-3=69;NIH3T3 tox=25;3T3 cytotox 2=104*
CCCN1C[C@H](C)[C@@H](OC)CN(C)C(=O)c2ccc(NS(=O)(=O)c3cn(C)cn3)cc2OC[C@H]1C | 105* | 13 | nt | T cruzi growth-2=-5;T cruzi growth-3=-22;NIH3T3 tox=3;3T3 cytotox 2=-3
CCCNC(=O)N1C[C@H](C)[C@@H](OC)CN(C)C(=O)c2cc(NC(=O)CC)ccc2OC[C@@H]1C | ? | 24 | nt | T cruzi growth-2=-17;T cruzi growth-3=-2;NIH3T3 tox=3;3T3 cytotox 2=-5
CC(C)NC(=O)Nc1ccc2c(c1)CC(=O)N([C@H](C)CO)C[C@H](C)[C@@H](CN(C)C(=O)Nc1ccc3c(c1)OCO3)O2 | -21 | 18 | -7
C[C@@H]1CCCCO[C@@H](CN(C)C(=O)C2CCCCC2)[C@H](C)CN([C@@H](C)CO)C(=O)c2cc(NS(=O)(=O)c3ccc(Cl)cc3)ccc2O1 | ? | 47 | 2 | T cruzi growth-2=109*;T cruzi growth-3=69;NIH3T3 tox=-16;3T3 cytotox 2=34*
COc1ccc(-c2ccc3c(c2)[C@@H]2[C@@H](CCN2C(=O)NC(C)C)[C@H](CO)N3C)cc1 | 29 | -24 | 4
COc1ccc(-c2ccc3c(c2)O[C@@H](CN(C)Cc2cccnc2)[C@@H](C)CN([C@H](C)CO)S3(=O)=O)cc1 | nt | -48 | -3
C[C@@H]1CN([C@@H](C)CO)C(=O)c2cc(NS(=O)(=O)c3cccs3)ccc2O[C@@H](C)CCCCO[C@H]1CN(C)C(=O)CCCN(C)C | -34 | 40 | 9
C[C@@H]1CN([C@H](C)CO)C(=O)c2cc(NC(=O)Nc3ccc(C(F)(F)F)cc3)ccc2O[C@@H](C)CCCCO[C@@H]1CN(C)S(=O)(=O)c1ccc(Cl)cc1 | 103* | -68 | 5 | T cruzi growth-2=106*;T cruzi growth-3=80;NIH3T3 tox=2;3T3 cytotox 2=-6
